From the supplement of paper PMC8728848
Many of the other results were omitted from the sample, so the strongest signals are more common in it than they were.

Experiments:
Assay in all cases: glycan array binding signal (z-score within array); higher = stronger binding
Details in all cases: glycan notation: IUPAC condensed, linker removed
Fuc(a1-2)Gal = molecular target: Fuc(a1-2)Gal
How it was run: (§1)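 From the Consortium for Functional Glycomics database, 3228 arrays were curated, keeping only those whose protein sequence was available. Binding is given as a within-array Z-score averaged across arrays sharing a protein sequence and across linkers. Negative Z-scores can be read as non-binding.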

Fuc(a1-2)Gal(b1-3)GlcNAc = molecular target: Fuc(a1-2)Gal(b1-3)GlcNAc
How it was run: as §1

[1] = molecular target: Fuc(a1-2)Gal(b1-3)GlcNAc(b1-3)[Gal(b1-4)GlcNAc(b1-6)]Gal(b1-4)Glc
How it was run: as §1

[2] = molecular target: Fuc(a1-2)Gal(b1-3)[Fuc(a1-4)]GlcNAc
How it was run: as §1

[3] = molecular target: Fuc(a1-2)Gal(b1-4)Fuc(a1-3)]GlcNAc(b1-2)Man(a1-3)[Fuc(a1-2)Gal(b1-4)[Fuc(a1-3)]GlcNAc(b1-2)Man(a1-6)]Man(b1-4)GlcNAc(b1-4)GlcNAc
How it was run: as §1

[4] = molecular target: Fuc(a1-2)Gal(b1-4)GlcNAc6S
How it was run: as §1

[5] = molecular target: Fuc(a1-2)[Gal(a1-3)]Gal(b1-4)GlcNAc(b1-6)GalNAc
How it was run: as §1

[6] = molecular target: Fuc(a1-2)[GalNAc(a1-3)]Gal(b1-3)GalNAc(b1-3)Gal(a1-4)Gal(b1-4)Glc
How it was run: as §1

[7] = molecular target: Fuc(a1-2)[GalNAc(a1-3)]Gal(b1-3)GlcNAc(b1-6)GalNAc
How it was run: as §1

[8] = molecular target: Gal(a1-3)[Gal(a1-4)]Gal(b1-4)GlcNAc
How it was run: as §1

[9] = molecular target: Gal(b1-3)GlcNAc(a1-3)Gal(b1-4)GlcNAc
How it was run: as §1

Gal(b1-3)GlcNAc(b1-2)Man = molecular target: Gal(b1-3)GlcNAc(b1-2)Man
How it was run: as §1

[10] = molecular target: Gal(b1-3)[Fuc(a1-4)]GlcNAc(b1-2)Man
How it was run: as §1

[11] = molecular target: Gal(b1-3)[Fuc(a1-4)]GlcNAc(b1-3)Gal(b1-3)[Fuc(a1-4)]GlcNAc
How it was run: as §1

[12] = molecular target: Gal(b1-3)[Neu5Ac(b2-6)]GalNAc
How it was run: as §1

Gal(b1-4)GlcNAc = molecular target: Gal(b1-4)GlcNAc
How it was run: as §1

[13] = molecular target: Gal(b1-4)GlcNAc(b1-2)[Gal(b1-4)GlcNAc(b1-4)]Man(a1-3)[GlcNAc(b1-4)][Gal(b1-4)GlcNAc(b1-2)Man(a1-6)]Man(b1-4)GlcNAc(b1-4)GlcNAc
How it was run: as §1

[14] = molecular target: Gal(b1-4)GlcNAc(b1-3)Gal(b1-4)GlcNAc(b1-2)Man(a1-3)[Gal(b1-4)GlcNAc(b1-3)Gal(b1-4)GlcNAc(b1-2)Man(a1-6)]Man(b1-4)GlcNAc(b1-4)GlcNAc
How it was run: as §1

[15] = molecular target: Gal(b1-4)GlcNAc(b1-3)Gal(b1-4)GlcNAc(b1-3)Gal(b1-4)GlcNAc(b1-2)Man(a1-3)[Gal(b1-4)GlcNAc(b1-3)Gal(b1-4)GlcNAc(b1-3)Gal(b1-4)GlcNAc(b1-2)Man(a1-6)]Man(b1-4)GlcNAc(b1-4)GlcNAc
How it was run: as §1

[16] = molecular target: GalNAc(b1-4)GlcNAc(b1-2)Man
How it was run: as §1

Glc(a1-6)Glc(a1-6)Glc = molecular target: Glc(a1-6)Glc(a1-6)Glc
How it was run: as §1

[17] = molecular target: GlcNAc(a1-4)Gal(b1-4)GalNAc
How it was run: as §1

[18] = molecular target: GlcNAc(a1-4)Gal(b1-4)GlcNAc(b1-3)Gal(b1-4)GlcNAc
How it was run: as §1

[19] = molecular target: GlcNAc(a1-6)Gal(b1-4)GlcNAc
How it was run: as §1

[20] = molecular target: GlcNAc(b1-3)Gal(b1-4)GlcNAc(b1-3)Gal(b1-4)GlcNAc(b1-2)Man(a1-3)[GlcNAc(b1-3)Gal(b1-4)GlcNAc(b1-3)Gal(b1-4)GlcNAc(b1-2)Man(a1-6)]Man(b1-4)GlcNAc(b1-4)GlcNAc
How it was run: as §1

[21] = molecular target: GlcNAc(b1-3)Gal(b1-4)GlcNAc(b1-3)Gal(b1-4)GlcNAc(b1-2)[GlcNAc(b1-3)Gal(b1-4)GlcNAc(b1-3)Gal(b1-4)GlcNAc(b1-6)]Man(a1-6)[GlcNAc(b1-3)Gal(b1-4)GlcNAc(b1-3)Gal(b1-4)GlcNAc(b1-2)Man(a1-3)]Man(b1-4)GlcNAc(b1-4)[Fuc(a1-6)]GlcNAc
How it was run: as §1

[22] = molecular target: GlcNAc(b1-3)Gal(b1-4)GlcNAc(b1-3)Gal(b1-4)GlcNAc(b1-3)Gal(b1-4)GlcNAc(b1-2)[GlcNAc(b1-3)Gal(b1-4)GlcNAc(b1-3)Gal(b1-4)GlcNAc(b1-3)Gal(b1-4)GlcNAc(b1-6)]Man(a1-6)[GlcNAc(b1-3)Gal(b1-4)GlcNAc(b1-3)Gal(b1-4)GlcNAc(b1-3)Gal(b1-4)GlcNAc(b1-2)Man(a1-3)]Man(b1-4)GlcNAc(b1-4)[Fuc(a1-6)]GlcNAc
How it was run: as §1

[23] = molecular target: GlcNAc(b1-4)GlcNAc(b1-4)GlcNAc
How it was run: as §1

[24] = molecular target: GlcNAc6S(b1-3)Gal(b1-4)GlcNAc
How it was run: as §1

[25] = molecular target: Man(a1-2)Man(a1-2)Man(a1-6)[Man(a1-3)]Man
How it was run: as §1

Man(a1-2)Man(a1-3)Man = molecular target: Man(a1-2)Man(a1-3)Man
How it was run: as §1

[26] = molecular target: Man(a1-2)Man(a1-6)[Man(a1-3)]Man(a1-6)[Man(a1-2)Man(a1-2)Man(a1-3)]Man
How it was run: as §1

[27] = molecular target: Neu5Ac(a2-3)Gal(b1-3)GlcNAc(b1-2)Man
How it was run: as §1

[28] = molecular target: Neu5Ac(a2-3)Gal(b1-3)GlcNAc(b1-2)Man(a1-3)[GlcNAc(b1-4)][Neu5Ac(a2-3)Gal(b1-3)GlcNAc(b1-2)Man(a1-6)]Man(b1-4)GlcNAc(b1-4)GlcNAc
How it was run: as §1

[29] = molecular target: Neu5Ac(a2-3)Gal(b1-3)[Neu5Ac(a2-6)]GlcNAc(b1-3)[Fuc(a1-3)[Gal(b1-4)]GlcNAc(b1-6)]Gal(b1-4)Glc
How it was run: as §1

[30] = molecular target: Neu5Ac(a2-3)Gal(b1-4)GlcNAc(b1-2)Man(a1-3)[GlcNAc(b1-4)][Neu5Ac(a2-3)Gal(b1-4)GlcNAc(b1-2)Man(a1-6)]Man(b1-4)GlcNAc(b1-4)GlcNAc
How it was run: as §1

[31] = molecular target: Neu5Ac(a2-3)Gal(b1-4)GlcNAc(b1-3)Gal(b1-4)GlcNAc(b1-3)Gal(b1-4)GlcNAc(b1-2)Man(a1-3)[Neu5Ac(a2-3)Gal(b1-4)GlcNAc(b1-3)Gal(b1-4)GlcNAc(b1-3)Gal(b1-4)GlcNAc(b1-2)Man(a1-6)]GalNAc
How it was run: as §1

[32] = molecular target: Neu5Ac(a2-3)Gal(b1-4)GlcNAc(b1-3)Gal(b1-4)GlcNAc(b1-6)[Gal(b1-3)]GalNAc
How it was run: as §1

[33] = molecular target: Neu5Ac(a2-3)Gal(b1-4)GlcNAc(b1-6)GalNAc
How it was run: as §1

[34] = molecular target: Neu5Ac(a2-3)Gal(b1-4)GlcNAc(b1-6)[Gal(b1-3)]GalNAc
How it was run: as §1

[35] = molecular target: Neu5Ac(a2-3)[GalNAc(b1-4)]Gal(b1-4)GlcNAc
How it was run: as §1

[36] = molecular target: Neu5Ac(a2-3)[Neu5Ac(a2-6)]GalNAc
How it was run: as §1

Neu5Ac(a2-6)Gal(b1-4)Glc = molecular target: Neu5Ac(a2-6)Gal(b1-4)Glc
How it was run: as §1

[37] = molecular target: Neu5Ac(a2-6)Gal(b1-4)GlcNAc(b1-2)Man(a1-3)[Neu5Ac(a2-6)Gal(b1-4)GlcNAc(b1-2)Man(a1-6)]Man(b1-4)GlcNAc(b1-4)[Fuc(a1-6)]GlcNAc
How it was run: as §1

[38] = molecular target: Neu5Ac(a2-6)Gal(b1-4)GlcNAc(b1-2)Man(a1-6)[Man(a1-3)]Man(b1-4)GlcNAc(b1-4)GlcNAc
How it was run: as §1

[39] = molecular target: Neu5Ac(a2-6)Gal(b1-4)GlcNAc(b1-2)[Neu5Ac(a2-6)Gal(b1-4)GlcNAc(b1-4)]Man(a1-3)[GlcNAc(b1-4)][Neu5Ac(a2-6)Gal(b1-4)GlcNAc(b1-2)[Neu5Ac(a2-6)Gal(b1-4)GlcNAc(b1-6)]Man(a1-6)]Man(b1-4)GlcNAc(b1-4)GlcNAc
How it was run: as §1

[40] = molecular target: Neu5Ac(a2-6)Gal(b1-4)GlcNAc(b1-3)Gal(b1-3)GlcNAc
How it was run: as §1

[41] = molecular target: Neu5Ac(a2-6)Gal(b1-4)GlcNAc(b1-3)Gal(b1-4)GlcNAc(b1-3)Gal(b1-4)GlcNAc(b1-2)Man(a1-3)[Neu5Ac(a2-6)Gal(b1-4)GlcNAc(b1-3)Gal(b1-4)GlcNAc(b1-3)Gal(b1-4)GlcNAc(b1-2)Man(a1-6)]GalNAc
How it was run: as §1

[42] = molecular target: Neu5Gc(a2-3)Gal(b1-3)[Fuc(a1-4)]GlcNAc
How it was run: as §1

B1: Als3-N (Candida albicans) (protein)
chain: KTITGVFNSFNSLTWSNAATYNYKGPGTPTWNAVLGWSLDGTSASPGDTFTLNMPCVFKFTTSQTSVDLTAHGVKYATCQFQAGEEFMTFSTLTCTVSNTLTPSIKALGTVTLPLAFNVGGTGSSVDLEDSKCFTAGTNTVTFNDGGKKISINVDFERSNVDPKGYLTDSRVIPSLNKVSTLFVAPQCANGYTSGTMGFANTYGDVQIDCSNIHVGITKGLNDWNYPVSSESFSYTKTCSSNGIFITYKNVPAGYRPFVDAYISATDVNSYTLSYANEYTCAGGYWQRAPFTLRWTGYRNSDAGSNGIVIVATTRTVTDSTTAVTTLPFDPNRDKTKTIEILKPIPTTTITTSYVGVTTSYLTKTAPIGETATVIVDIPYHTTTTVTSKWTGTITSTTTHTNPTDSIDTVIVQVP
glycan array binding signal (z-score) (Fuc(a1-2)Gal): -0.276
glycan array binding signal (z-score) (Fuc(a1-2)Gal(b1-3)GlcNAc): -0.288
glycan array binding signal (z-score) [1]: -0.291
glycan array binding signal (z-score) [2]: -0.271
glycan array binding signal (z-score) [3]: 2.75
glycan array binding signal (z-score) [4]: -0.257
glycan array binding signal (z-score) [5]: -0.082
glycan array binding signal (z-score) [6]: -0.14
glycan array binding signal (z-score) [7]: -0.223
glycan array binding signal (z-score) [8]: -0.221
glycan array binding signal (z-score) [9]: 2.03
glycan array binding signal (z-score) (Gal(b1-3)GlcNAc(b1-2)Man): 0.065
glycan array binding signal (z-score) [10]: 0.115
glycan array binding signal (z-score) [11]: 2.42
glycan array binding signal (z-score) [12]: 0.915
glycan array binding signal (z-score) (Gal(b1-4)GlcNAc): -0.168
glycan array binding signal (z-score) [13]: -0.288
glycan array binding signal (z-score) [14]: 8.26
glycan array binding signal (z-score) [15]: 3.26
glycan array binding signal (z-score) [16]: 0.231
glycan array binding signal (z-score) (Glc(a1-6)Glc(a1-6)Glc): -0.244
glycan array binding signal (z-score) [17]: -0.081
glycan array binding signal (z-score) [18]: -0.232
glycan array binding signal (z-score) [19]: -0.233
glycan array binding signal (z-score) [20]: 3.11
glycan array binding signal (z-score) [21]: 2.36
glycan array binding signal (z-score) [22]: 3.08
glycan array binding signal (z-score) [23]: -0.099
glycan array binding signal (z-score) [24]: -0.1
glycan array binding signal (z-score) [25]: -0.257
glycan array binding signal (z-score) (Man(a1-2)Man(a1-3)Man): -0.226
glycan array binding signal (z-score) [26]: -0.361
glycan array binding signal (z-score) [27]: -0.29
glycan array binding signal (z-score) [28]: -0.11
glycan array binding signal (z-score) [29]: -0.237
glycan array binding signal (z-score) [30]: -0.08
glycan array binding signal (z-score) [31]: 4.72
glycan array binding signal (z-score) [32]: 0.08
glycan array binding signal (z-score) [33]: -0.202
glycan array binding signal (z-score) [34]: -0.233
glycan array binding signal (z-score) [35]: 2.21
glycan array binding signal (z-score) [36]: -0.049
glycan array binding signal (z-score) (Neu5Ac(a2-6)Gal(b1-4)Glc): -0.187
glycan array binding signal (z-score) [37]: -0.102
glycan array binding signal (z-score) [38]: -0.309
glycan array binding signal (z-score) [39]: -0.151
glycan array binding signal (z-score) [40]: -0.283
glycan array binding signal (z-score) [41]: 2.56
glycan array binding signal (z-score) [42]: -0.341
